Only some compounds are listed: those with a hit (about 9.1% of all), similar ones and a draw of the others.
D1 mod: D1 dopamine receptor (human) allosteric modulation | P21728 | HEK293 D1, CRE-luciferase, dopamine EC30 potentiation; actives deviate in either direction | B-score at 10 µM | 5.9% of 58,000 active;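 active means luminescence count or its row- and column-corrected plate score outside the 99.7% band of the plate's sample wells, on either side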
mHtt clearance: mutant huntingtin protein clearance. 0.42% of 47,000 active. inhibition, % at 1.5 µM. HeLa Exon1htt(103Q)mCFP, aggregate imaging; zero = plate's median compound well. AID 853;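 active means inhibition of aggregate fluorescence above about 70%, also judged a hit by eye on the cell image, limit read from the data, passing the limit was not always enough; inconclusive means no rule stated for this call; inactive means not judged a hit on image review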;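 further: cells exposed to compound for three days before fixation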
M1 agonist: agonists of M1 muscarinic receptor | CHO-M1 cells, Fluo-4 calcium fluorescence, agonist mode; active compounds read high | B-score at 10 µM | 3% of 64,000 active | AID 626;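 active means fluorescence rise, raw or as B-score row- and column-corrected plate score, outside the 99.7% band of its plate's samples, either direction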
M1 antagonist: blocks the rat M1 muscarinic receptor response to acetylcholine; P08482; CHO-M1 cells, Fluo-4 calcium, ACh EC80 antagonist mode; active compounds read low; B-score at 10 µM; 3.4% of 64,000 active; AID 628;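 active means calcium fluorescence response, raw or row-and-column corrected B-score, differing from the plate sample mean either way at a set confidence level, mostly lower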
M1 ag confirm: confirmation of rat M1 muscarinic receptor agonists; shares compounds with M1 agonist; fluorescence change (max-min) at 10 µM; 19% of 1,700 active; CHO-M1 cells, Fluo-4 calcium fluorescence, agonist mode; actives lie on both sides; AID 1488;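 active means fluorescence change differs from the solvent-only DMSO control mean at a set confidence level in both duplicate runs; inconclusive means differs from solvent-only control mean in just one of two runs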;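 further: an EC20 dose of acetylcholine follows compound addition during the same imaging run; raw fluorescence intensity difference in instrument units with no normalization to controls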
M4 ag counter: counter-screen for M1 agonists: activity at rat M4 receptor. 9% of 1,700 active. shares compounds with M1 agonist. fluorescence change (max-min) at 10 µM. CHO M4/Gqi5 cells, Fluo-4 calcium fluorescence, agonist mode; actives lie on both sides. AID 1741;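 active means fluorescence change differing from the plate's solvent-only control wells at 99.7% confidence in both duplicates, whether higher or lower; inconclusive means differs from solvent controls in only one of two duplicates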
Target sequence (P08485 whole entry, looked up): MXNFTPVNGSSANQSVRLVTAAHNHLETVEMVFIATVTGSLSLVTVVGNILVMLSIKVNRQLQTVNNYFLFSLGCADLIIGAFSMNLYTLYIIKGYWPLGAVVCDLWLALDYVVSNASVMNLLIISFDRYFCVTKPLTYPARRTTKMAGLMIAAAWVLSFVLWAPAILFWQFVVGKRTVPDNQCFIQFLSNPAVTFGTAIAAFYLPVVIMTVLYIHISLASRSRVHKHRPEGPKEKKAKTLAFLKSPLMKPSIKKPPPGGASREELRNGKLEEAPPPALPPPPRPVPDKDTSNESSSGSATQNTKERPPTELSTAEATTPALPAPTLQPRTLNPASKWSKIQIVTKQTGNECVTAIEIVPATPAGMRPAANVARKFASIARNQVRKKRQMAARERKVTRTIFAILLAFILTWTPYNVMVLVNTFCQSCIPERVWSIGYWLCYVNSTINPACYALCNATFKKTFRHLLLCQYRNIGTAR
Active calls of the source: *; ? = inconclusive; . = not tested or not shown.

SMILES	D1 mod	mHtt clearance	M1 agonist	M1 antagonist	M1 ag confirm	M4 ag counter
Cn1c(=O)c2c(SCC(=O)c3ccccc3)nc(C3CC3)nc2n(C)c1=O	-1.3	.	2.7*	-1	-13	-44
O=C(c1cc(-c2ccccc2)nc2ccccc12)N1CCN(c2ccccn2)CC1	-2.7	-37	4.1*	-1.2	-16	-41
O=C(c1ccco1)N1CCN(c2nc3ccccc3n3nnnc23)CC1	1.1	.	7.4*	-1.4	22	14
COC(=O)CSC1=C(C#N)C(c2sccc2C)CC(=O)N1 (configuration not stated)	-0.62	2	-0.45	-0.36	.	.
Cc1ccc(Oc2nccc(-c3ccc(Cl)cc3)n2)cc1	.	-14	.	.	.	.
CCOc1ccc(OCC)c(-c2c(=O)n(OCc3ccccc3Br)c3ccccc3[n+]2[O-])c1	.	-5	.	.	.	.
O=C(Nc1nnc(-c2ccc3c(c2)CCCC3)o1)C1COc2ccccc2O1 (configuration not stated)	-0.45	.	0.16	0.53	.	.
CCOC(=O)c1c(C)nc(-c2ccccc2)nc1NC(C)=O	0.58	42	-0.24	-0.089	.	.
CCOC(=O)N1CCN(c2nc3ccccc3nc2C(C#N)S(=O)(=O)c2ccc(C)cc2)CC1 (configuration not stated)	0.082	.	.	.	.	.
O=c1c(O)c(-c2ccc(O)cc2O)oc2cc(O)cc(O)c12	0.058	.	27*	0.15	74*	52
Cc1ccc(S(=O)(=O)c2c(N)n(Cc3ccco3)c3nc4ccccc4nc23)cc1	.	24	12*	0.051	39	-10
O=C(C1CCN(Cc2cc(Cl)ccc2O)CC1)N1CCN(Cc2ccccc2)CC1	-0.78	.	5.6*	0.17	?	-41
COc1ccc2c(C)c(Cl)c(=O)oc2c1	2.8	-11	0.44	-0.15	.	.
O=C(CSc1cn(CCNC(=O)c2cccs2)c2ccccc12)NC1CCCC1	.	36	.	.	.	.
COc1ccc(-n2nnnc2SCC(=O)c2ccc(O)c(O)c2)cc1	-0.93	-75	11*	-0.0092	-7.3	-54
CC(C)(C)NC(=O)c1ccc2c(c1)C(=O)N(C1CCCCC1)C2=O	2.2	.	6.1*	0.13	?	-38
CCC(=O)c1ccc(OCC(O)CN2CCN(S(=O)(=O)N3CCCCC3)CC2)cc1 (configuration not stated)	0.57	.	-0.92	0.29	.	.
CC1(C)Cc2nc3oc4c(N(CCO)Cc5ccccc5)ncnc4c3cc2CO1	1.6	.	8.1*	-0.47	-12	-20
COC(=O)Cn1cnc2c(C#N)c3n(c2c1=O)CCCCC3	-0.47	14	-0.033	-0.014	.	.
CC(C)COP(=O)(c1ccc(N(C)C)cc1)C(O)c1ccccn1 (configuration not stated)	0.14	-18	0.64	0.28	.	.
CC1=C(C(=O)Nc2ccccc2C)C(c2ccc(C)o2)C2=C(CCCC2=O)N1 (configuration not stated)	-0.56	.	-0.25	0.76	.	.
Cc1cc(=O)oc2cc(OCC(=O)OCc3nnc(-c4ccccc4)o3)ccc12	0.62	.	37*	-0.17	-4.5	-21
CCC(C)(C)NC(=O)C(OC(=O)c1cc2sccc2n1C)c1ccc(OC)cc1 (configuration not stated)	-0.5	13	-0.7	0.021	.	.
N#Cc1cccc(NC(=O)Nc2cccs2)c1	-1.8	.	11*	-2.6	38	35
CNc1ccccc1-n1ccc(-c2ccccc2)n1	0.49	.	3.6*	0.34	-7.4	-22
SMILES	D1 mod	mHtt clearance	M1 agonist	M1 antagonist	M1 ag confirm	M4 ag counter
CC(C)C(c1nnnn1C1CCCC1)N(C)C1CCCCC1 (configuration not stated)	0.27	51	9.7*	-0.09	-3.3	-17
Cc1cccc2cc3c(NC(=O)C(C)C)nn(C)c3nc12	0.052	-18	12*	-15*	-16	-52
O=S(=O)(Nc1cccnc1)c1ccc(C2CCCCC2)cc1	-0.2	.	7.1*	-3.1*	12	-15
CCC(=O)c1cn(CC(=O)NCC2CCCO2)c2ccccc12 (configuration not stated)	.	.	0.91	0.59	.	.
O=C(Cn1nc(-c2ccccc2)nc1-c1ccccc1)OC1CCCCC1	.	-51	.	.	.	.
Cc1noc(C)c1COC(=O)c1cccc(S(=O)(=O)N2CCCCCC2)c1	-1.1	.	3.1*	-2.2	-17	-39

Screening data as filed in PubChem.
